# Screening results deposited in PubChem by Broad Institute.
# EWS-Fli block: inhibitors of EWS/Fli oncoprotein transcriptional activity; A673 NR0B1-luciferase reporter, viability-normalised; inhibition, % at 12.6 µM; 350,000 tested, 0.67% active;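 active = mean inhibition of at least 50% after viability correction, with every replicate also passing that limit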;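 note: firefly luciferase signal divided by Alamar Blue viability fluorescence both relative to DMSO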
# HIV Env fusion: blocks HIV Env-driven cell-cell fusion; HeLa-JRFL Env/CEM21 cell fusion, luciferase; inhibition, % at 12.3 µM; 360,000 tested, 1.1% active;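 active = mean replicate inhibition score of at least 50 and every replicate individually at or above 50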
# PAX8 inh HTS: lowers PAX8-driven luciferase in RMG-I cells; inhibition, % at 12.6 µM; AID 652154; 360,000 tested, 1.2% active; RMG-I TPO-luciferase reporter, SteadyGlo, 24 h;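 active = mean replicate inhibition at least 60% with every replicate also reaching 60%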;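 note: luciferase light reporting Pax8 driven TPO promoter activity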
# GSIS activator: primary screen for activators of insulin secretion dependent on glucose, INS-1E cells, GLuc reporter luminescence; INS-1E GLuc reporter insulin secretion, 2-3 h; AID 743287; activation, % at 16.6 µM; 370,000 tested, 0.61% active;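 active = lowest replicate activation of at least 40%, so every replicate reaches that level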
# PGC1a acetyl inh: lowers PGC1a acetylation signal in U2OS cells; AlphaScreen anti-acetyl-lysine; with virally co-expressed GCN5 acetyltransferase; inhibition, % at 15.6 µM; 350,000 tested, 0.17% active;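 active = every replicate shows inhibition of at least 40%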
# CFTR F508del cor: CFTR F508del correction in bronchial cells; 350,000 tested, 0.36% active; CFBE cells, YFP halide quenching; stimulated with forskolin plus potentiator P3; % fluorescence drop versus neutral controls; activity (quench increase), % at 7.58 µM;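 active = mean added fluorescence quench of at least 8% versus neutral control, with both replicates also reaching 8%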;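 note: cells transiently co-express mutant CFTR-F508del with the halide-sensitive YFP; corrector assay measuring rescue of mutant channel to the surface after 24 h compound exposure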
# Hits are given with their value; i = inactive; ? = inconclusive; nt = not tested or not shown; [ ] = another dose, or the depositor's remark. Rows were chosen to be rich in hits. Some 2.7% of all compounds tested hit in one or more screens of this group.
SMILES,EWS-Fli block,HIV Env fusion,PAX8 inh HTS,GSIS activator,PGC1a acetyl inh,CFTR F508del cor
COc1cc2c(cc1OC)-c1cc(N3CCc4ccccc43)nc(=O)n1CC2,i,i,i,42.8,i,i
Cc1ccc(NC(=O)CN2C(=O)N/C(=C/c3ccc(C)s3)C2=O)cc1,nt,i,i,99,nt,nt
COc1ccc(S(=O)(=O)Nc2ccc3c(c2)C(=O)N([C@@H](C)CO)C[C@@H](C)[C@H](CN(C)C(=O)C2CCCCC2)OCCCC[C@H](C)O3)cc1,i,i,i,i,i,i
CCC/C=C/c1ccc(CN2C(CC(C)C)C(=O)N(Cc3cn(CCC4OCCCO4)nn3)CCS2(=O)=O)cc1 (stereo unspecified),i,i,i,i,nt,i
Cc1ccc(S(=O)(=O)Nc2ccccc2C(=O)Nc2nc(-c3ccc(F)cc3)cs2)cc1,i,56,77,i,i,nt
COc1ccc(-n2c(-c3ccc(Cl)cc3)c[nH]c2=S)cc1,i,i,i,200,i,i
C[C@H](CO)N1C[C@H](C)[C@H](CN(C)S(C)(=O)=O)Oc2ccc(NC(=O)Nc3cccc4ccccc34)cc2CC1=O,nt,i,i,i,i,i
COc1ccc2c3c(n(C)c2c1)[C@H](CO)NCC31CN(C(=O)c2ccc(F)cc2)C1,i,nt,nt,i,i,i
C[C@H](CO)N1C[C@H](C)[C@H](CN(C)C(=O)NC2CCCCC2)Oc2ccc(NC(=O)Cc3ccccc3)cc2CC1=O,i,i,i,i,i,i
O=C(C(=O)N(Cc1ccccc1)Cc1ccccc1)c1c(-c2ccccc2)[nH]c2ccccc12,i,nt,88,i,i,i
O=C(NCc1cccs1)c1nc2c(nnn2Cc2ccccc2Cl)c(=O)[nH]1,nt,111,nt,nt,i,nt
O=C(NN=Cc1c(O)ccc2ccccc12)C1CC1,i,i,nt,i,i,i
CCS(=O)(=O)Nc1ccc2c(c1)C(=O)N(C)C[C@@H](OC)[C@@H](C)CN(Cc1nccs1)[C@H](C)CO2,i,nt,nt,i,i,i
N#CCCN(Cc1ccccc1)C(=O)c1cccs1,i,i,i,40.0,i,i
CC(=O)c1cc(NC(=O)c2cccc(C(F)(F)F)c2)c(=O)oc1C,i,i,89,i,i,11
CCOc1ccc(OCc2cccc(C(=O)N3CCOCC3)c2)cc1,nt,83.5,nt,nt,i,nt
CN1CCN(C(=O)C[C@H]2C[C@H]3c4cc(NC(=O)Nc5ccc(F)cc5)ccc4O[C@H]3[C@H](CO)O2)CC1,i,nt,nt,i,i,i
COc1ccc(C(=O)OCc2nc(N)nc(Nc3ccccc3C)n2)cc1OC,i,i,i,i,nt,8.4
C[C@H](CO)N1C[C@H](C)[C@H](CN(C)Cc2ccc(C(F)(F)F)cc2)OCCCC[C@H](C)Oc2ccc(NC(=O)Nc3ccccc3)cc2C1=O,i,72.8[16.7 µM],84.9,i,i,i
C[C@@H]1CN([C@H](C)CO)C(=O)c2cc(NS(=O)(=O)c3ccccc3)ccc2O[C@@H](C)CCCCO[C@H]1CN(C)S(=O)(=O)c1cccs1,i,i,i,i,i,i
C[C@@H]1CN([C@H](C)CO)S(=O)(=O)c2ccc(C#CC3CC3)cc2O[C@H]1CN(C)C(=O)CC1CC1,i,i,nt,i,i,i
CN1C[C@@H]2[C@H](c3ccccc31)[C@H](CO)N2C(=O)CN1CCOCC1,i,nt,i,i,i,i
C[C@@H]1CCCCO[C@H](CN(C)C(=O)Nc2ccc(C(F)(F)F)cc2)[C@H](C)CN([C@@H](C)CO)C(=O)c2cc(NS(=O)(=O)c3ccc(Cl)cc3)ccc2O1,i,i,88.6,i,i,i
CC(=O)N1[C@H](C(=O)Nc2ccccc2)[C@@H](CO)[C@@H]2Cn3c(ccc(C4=CCCCC4)c3=O)[C@@H]21,i,nt,nt,i,nt,i
CCc1ccc(OCc2n[nH]c(=S)n2Cc2ccccc2)cc1,i,i,i,i,i,i
SMILES,EWS-Fli block,HIV Env fusion,PAX8 inh HTS,GSIS activator,PGC1a acetyl inh,CFTR F508del cor
Cn1c(=O)c2c(ncn2Cc2ccc(Cl)c(Cl)c2)n(C)c1=O,nt,66,nt,i,nt,nt
C[C@H](CO)N1C[C@H](C)[C@@H](CN(C)Cc2ccc(Cl)c(Cl)c2)OCCCC[C@H](C)Oc2ccc(NC(=O)Nc3ccc(C(F)(F)F)cc3)cc2C1=O,i,i,84,i,i,i
CSc1nc(N(C)C)nc(N2CC(=O)N(CCNS(=O)(=O)c3ccc(C)cc3)C2=N)n1,i,i,i,40,nt,i
O=C(Nc1cccc(Cl)c1)N[C@@H]1CC[C@@H](CCNC(=O)C2CC2)O[C@H]1CO,i,i,i,i,i,i
Nc1nc(Nc2ccccc2)nc2ccccc12,nt,i,i,nt,i,nt
S=c1nc[nH]c2c1cnn2Cc1ccccc1,i,i,i,i,45,i
Cc1noc(C)c1S(=O)(=O)Nc1ccc2c(c1)C(=O)N([C@@H](C)CO)C[C@H](C)[C@@H](CN(C)C(=O)Nc1ccc(F)cc1)O2,i,i,i,i,i,i
O=Cc1ccccc1OCc1ccc2c(c1)OCO2,i,i,i,i,nt,11
COc1ccccc1N1CCN(Cc2ccc(O)c3ncccc23)CC1,nt,75,nt,i,i,nt
CCN1C(=O)S/C(=C/c2ccc(Sc3nc4ccccc4[nH]3)o2)C1=O,i,62,i,i,i,i
COC(=O)[C@H]1COC(c2ccc(OCCCO)cc2)=N1,i,i,i,nt,i,i
CCC1C/C(=C\c2cccnc2)C(=O)/C(=C/c2cccnc2)C1 (stereo unspecified),53.8,?,89.2,nt,nt,nt
N#CCC(=O)N/N=C/c1cn(Cc2ccccc2C#N)c2ccccc12,i,i,i,nt,i,i
COc1ccccc1-c1cn(CC[C@@H]2CC[C@H](NC(=O)NC(C)C)[C@@H](CO)O2)nn1,i,i,i,i,i,i
C=CCn1c(O)c(N=NC(=S)Nc2ccc(OC)cc2)c2ccccc21,nt,37,i,i,i,nt
O=S(=O)(c1ccccc1)N1CCCCN2[C@@H](CO)[C@@H](c3ccc(C#Cc4cccnc4)cc3)[C@@H]2C1,i,nt,i,i,i,i
C[C@H](O)C#Cc1cnc2c(c1)C(=O)N([C@H](C)CO)C[C@H](C)[C@@H](CN(C)C(=O)c1ccccc1)O2,i,i,nt,i,i,i
Cc1ccc(Cl)cc1N1CCN(C(=O)c2noc(C)c2[N+](=O)[O-])CC1,70,i,105,nt,nt,i
COc1ccc(N2C(=O)CC(c3cc(OC)c(OC)c(OC)c3)CC2=O)cc1,i,i,i,nt,i,i
Nc1ncnc2c1ncn2[C@@H]1O[C@H](CO)[C@@H](O)[C@@H]1O,i,nt,i,i,i,i
